# What was measured:
# Conditions in all cases: concentration: 1 μM, replicates: in singlicate; n = 1
# INSRR = system: INSRR
# INSR = system: INSR
# IRAK1 = system: IRAK1
# IRAK3 = system: IRAK3
# IRAK4 = system: IRAK4
# ITK = system: ITK
# [1] = system: JAK1(JH1domain-catalytic)
# [2] = system: JAK1(JH2domain-pseudokinase)
# [3] = system: JAK2(JH1domain-catalytic)
# [4] = system: JAK3(JH1domain-catalytic)
# JNK1 = system: T1, JNK1
# T1 construct: gene MAPK8
# JNK2 = system: T2, JNK2
# T2 construct: gene MAPK9
# JNK3 = system: T3, JNK3
# T3 construct: gene MAPK10
# KIT-autoinhibited = system: KIT-autoinhibited
# KIT = system: KIT
# LATS1 = system: LATS1
# LATS2 = system: LATS2
# LCK = system: LCK
# LIMK1 = system: LIMK1
# LIMK2 = system: LIMK2
# 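Note: KINOMEscan kinase panel screen.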
Structure (SMILES),%Inh (INSRR),%Inh (INSR),%Inh (IRAK1),%Inh (IRAK3),%Inh (IRAK4),%Inh (ITK),%Inh [1],%Inh [2],%Inh [3],%Inh [4],%Inh (JNK1),%Inh (JNK2),%Inh (JNK3),%Inh (KIT-autoinhibited),%Inh (KIT),%Inh (LATS1),%Inh (LATS2),%Inh (LCK),%Inh (LIMK1),%Inh (LIMK2)
CC(C)N1CCC(n2cnc(-c3ccc(F)cc3)c2-c2ccnc(N)n2)CC1 [SB-223132],0%,0%,0%,23%,0%,0%,0%,56%,0%,24%,23%,12%,0%,0%,0%,0%,0%,14%,0%,9%
Fc1ccc(-c2ncn(CCCNCc3ccccc3)c2-c2ccncc2)cc1,5%,0%,24%,9%,19%,21%,0%,24%,36%,8%,34%,48%,57%,4%,19%,30%,34%,40%,10%,7%
FC(F)(F)c1ccc(-c2nn3ncccc3c2-c2ccnc(Nc3cccc(C(F)(F)F)c3)n2)cc1 [GW828205],0%,0%,0%,11%,0%,15%,0%,5%,0%,0%,0%,0%,0%,2%,43%,0%,0%,25%,0%,0%
O=C(Nc1ccccc1F)NC1CCN(c2ccnc(Nc3ccc(F)cc3)n2)C1 (stereo not drawn) [GSK1379722],0%,0%,34%,14%,14%,12%,12%,0%,8%,0%,29%,31%,23%,0%,5%,0%,0%,14%,10%,0%
Nc1nc(-c2ccccn2)c(-c2ccnc3ccccc23)s1 [GW548057],0%,0%,33%,0%,0%,5%,28%,5%,22%,0%,0%,19%,1%,3%,11%,0%,23%,10%,0%,9%
Cn1ccc2ncnc(Oc3ccc(NC(=O)Nc4cccnc4)c(Cl)c3)c21,0%,6%,0%,12%,6%,11%,12%,4%,0%,21%,0%,0%,0%,0%,98.7%,23%,0%,0%,0%,0%
CC(C)(C)OC(=O)NC1CCCN(c2cc(-c3ccc4c(N)n[nH]c4c3)nc(N)n2)C1 (stereo not drawn) [GSK2286096],0%,0%,0%,0%,8%,6%,6%,15%,0%,0%,34%,21%,7%,0%,8%,11%,0%,0%,6%,0%
O=C(Nc1n[nH]c2nc(-c3ccco3)c(Br)cc12)c1ccc(CN2CCCC2)cc1.O=C(O)[C@H](O)[C@@H](O)C(=O)O [SB-742352],0%,0%,0%,0%,0%,3%,0%,1%,0%,0%,0%,0%,0%,0%,99.2%,0%,0%,47%,26%,0%
O=C(CCO)NCCn1ccc2ncnc(Nc3ccc(Oc4cccc(C(F)(F)F)c4)c(Cl)c3)c21,0%,0%,0%,0%,0%,0%,0%,36%,0%,0%,8%,0%,1%,0%,0%,5%,2%,26%,0%,0%
CN1c2ccc(-c3ccc(C(=O)NCCO)cc3)cc2-c2[nH]ncc2S1(=O)=O,0%,0%,14%,44%,0%,12%,5%,35%,13%,97.2%,14%,1%,0%,17%,17%,0%,11%,28%,17%,7%
Cl.Fc1ccccc1COc1ccc(Nc2ncnc3ccc(-c4nnc(C(F)(F)F)o4)cc23)cc1Cl [GW424170],0%,0%,0%,0%,0%,4%,7%,0%,6%,0%,0%,4%,0%,0%,13%,0%,0%,12%,0%,16%
Clc1cc(Nc2ncnc3cc[nH]c23)ccc1OCc1ccccn1,0%,3%,6%,19%,2%,0%,3%,35%,16%,0%,31%,40%,53%,11%,38%,14%,29%,7%,0%,0%
Cc1ccc(O)cc1Nc1cc(C(F)(F)F)nc2ccc(-c3ccncc3)cc12 [GW630823],0%,0%,0%,56%,0%,19%,0%,0%,0%,0%,0%,0%,0%,0%,14%,0%,0%,14%,21%,15%
C[C@@H]1CCN(C(=O)CO)C[C@@H]1N(C)c1ncnc2[nH]ccc12,9%,0%,0%,19%,0%,0%,94%,21%,100%,98.8%,19%,0%,0%,0%,12%,0%,16%,20%,0%,8%
CCc1nc(-c2cccc(C)c2)c(-c2ccnc(NC(=O)c3ccccc3)c2)s1,0%,29%,14%,1%,6%,16%,22%,3%,19%,8%,53%,79%,93.3%,6%,21%,30%,100%,0%,0%,0%
CC(C)(C)c1ccc(-n2cnc3c(N)ncnc32)cc1 [SKF-97263],6%,21%,0%,7%,0%,6%,7%,82%,24%,0%,21%,3%,1%,1%,38%,0%,18%,8%,8%,0%
Cl.c1ccc(Cn2ccc3cc(Nc4ncnc5ccccc45)ccc32)cc1 [GW275568],0%,12%,0%,0%,0%,12%,18%,10%,100%,0%,0%,23%,16%,0%,41%,0%,22%,41%,8%,15%
FC(F)(F)c1ccc(-c2cc(-c3c[nH]nc3-c3ccccn3)ccn2)cc1 [GW599550],0%,0%,25%,5%,3%,11%,29%,0%,14%,0%,0%,5%,0%,0%,26%,0%,40%,25%,7%,0%
Cc1ccc(NC(=O)c2cccc(C#N)c2)cc1-c1ccc(C(=O)Nc2ccncc2)cc1 [GSK1398463],2%,6%,24%,9%,21%,16%,3%,6%,39%,0%,25%,16%,17%,13%,100%,19%,0%,83%,28%,14%
O=C(NCCCN1CCCC1=O)c1cnc(NCc2cc(Cl)ccc2Cl)nc1NC1CCNCC1,13%,0%,37%,0%,2%,0%,1%,4%,33%,0%,0%,0%,0%,0%,0%,0%,29%,15%,0%,0%
Cc1cccc(-c2nc(Nc3ccc4[nH]nnc4c3)c3ccccc3n2)n1 [GW867587],0%,0%,0%,0%,0%,0%,0%,52%,22%,0%,0%,0%,0%,0%,0%,0%,0%,7%,0%,0%

# — article PMC5540273 (PLoS ONE, 2017)
